Data on 30 compounds can be found in the supplement of paper PMC7866885, “A novel bicyclic 2,4-diaminopyrimidine inhibitor of Streptococcus suis dihydrofolate reductase” (PeerJ, 2021).

± gives the standard deviation.

In assay [1] the test system is Streptococcus suis HE06. Description: percent growth relative to DMSO control; higher = less growth inhibition. Conditions: 10 µM; incubation time 18 h. The method, then: (§1)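 CLSI broth microdilution: 5x10^4 CFU of Streptococcus suis (strain P1/7 or HE06) incubated with 10 µM Pathogen Box compound in cation-adjusted Mueller Hinton broth, 37 °C, 5% CO2, 18 h. Growth read as OD600 and expressed as percent of the DMSO-treated control (100%); mean ± SD of three independent experiments.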

Assay [2] deals with Streptococcus suis P1/7. Described as above. Conditions: 10 µM; incubation time 18 h. The method, then:
as §1

As to `O=C(OCc1ccccc1)N1CCC(c2cc(-c3ccncc3)c(-c3ccc(F)cc3)[nH]2)CC1`, the percent growth in assay [1] turned out to be 126 ± 61%; in assay [2], 92 ± 13%.

Take `CC(C)(C)C1CCC(CC2=C(O)C(=O)c3ccccc3C2=O)CC1` (stereo not given): the percent growth in assay [1] is 17.3 ± 28%; in assay [2], 36.3 ± 11%.

`Cc1nc(-c2ccccn2)nc(N2CCC(Cc3ccccc3)C2)c1Cl` (stereo not given): the figures for the percent growth in assay [1] and in assay [2] were 0.933 ± 1.6% and -0.158 ± 0.27%, respectively.

Regarding `Cc1cc(NCC(C)C)c2n[nH]c(-c3ccccc3)c2n1`, the values for the percent growth in assay [1] and in assay [2] were 81.1 ± 5.3% and 122 ± 79%, respectively.

For `COc1ccc(-c2nnc3ccc(-c4cccc(C(C)C)c4)cn23)cc1OC`, the percent growth in assay [1] came to 97.1 ± 15%; in assay [2] it was 68 ± 20%.

On to `CCc1c(C)nc(-n2nc(C)cc2NC(=O)c2ccccc2SC)[nH]c1=O`, for which the percent growth amounted to 0.0799 ± 0.092% in assay [1] and 1.97 ± 3.8% in assay [2].

On to `Cc1ccc2cc(C3NC(=O)c4ccccc4N3)c(Cl)nc2c1` (stereo not given), for which the percent growth came out at 72.4 ± 16% in assay [1] and 116 ± 46% in assay [2].

As to `NCCCC(N)(C(=O)O)C(F)F` (stereo not given), the percent growth in assay [1] turned out to be 84.8 ± 12%; in assay [2], 90.1 ± 16%.

As to `COc1cc(C2=NCCN2)cc2cc(-c3ccc(C4=NCCN4)cc3)oc12`, the percent growth in assay [1] worked out at 106 ± 34%; in assay [2], 83.2 ± 17%.

As for `Cc1cc(NC(=O)c2ccc(S(=O)(=O)N(Cc3ccccc3)C(C)C)cc2)no1`, the results for the percent growth in assay [1] and in assay [2] were 105 ± 27% and 71.6 ± 30%, respectively.

On to `O=C(Nc1cccc(-c2ccc(NCCCN3CCCC3)nc2)c1)c1ccccc1`, for which the results for the percent growth in assay [1] and in assay [2] were 96.7 ± 23% and 72.5 ± 24%, respectively.

Regarding `CNc1snc(C)c1C(=O)NCCOc1ccc(OC)cc1`, the values for the percent growth in assay [1] and in assay [2] were 102 ± 22% and 115 ± 71%, respectively.

With `CCCCc1ccc(NC(=O)Nc2ccc(O[C@H]3CCCC[C@@H]3N(C)c3ccccc3)c(F)c2)cc1`, the percent growth in assay [1] stood at 77.8 ± 26%; in assay [2], 67.2 ± 2.9%.

Turning to `CNC(=O)CNc1nc(-c2ccccn2)nc2scc(-c3ccccc3)c12`, the percent growth turned out to be 87.1 ± 13% in assay [1] and 43 ± 38% in assay [2].

On to `C[C@]1(O)C[C@@H](c2nc(-c3ccc4ccc(-c5ccccc5)nc4c3)c3c(N)nccn32)C1`, for which the results for the percent growth in assay [1] and in assay [2] were 81.6 ± 9.1% and 97 ± 18%, respectively.

For `COc1ccc(C(=N)N)cc1-c1cn(-c2ccc(C(=N)N)cc2)nn1`, the percent growth in assay [1] is 105 ± 42%; in assay [2] it was 75.7 ± 2.9%.

As to `O=C(Nc1cccc(Cl)c1)c1cnc(N2CCN(c3ccncc3)CC2)c(Cl)c1`, the percent growth in assay [1] turned out to be 62 ± 36%; in assay [2], 20.4 ± 12%.

Consider `c1ccc(Oc2ccc(-c3cncc(-c4ccc5[nH]ccc5c4)n3)cc2)cc1`, for which the percent growth worked out at 109 ± 24% in assay [1] and 83.7 ± 20% in assay [2].

Regarding `O=C(c1ccc(NCCO)cc1)C1C[C@H]1c1ccc(Cl)cc1` (stereo not given in full), the percent growth worked out at 147 ± 53% in assay [1] and 67 ± 24% in assay [2].

As for `C[C@H](c1ccc2c(c1)CCCC2)N(C)c1ncc2c(N)nc(N)nc2n1`, the results for the percent growth in assay [1] and in assay [2] were 84.7 ± 9.1% and 76.6 ± 18%, respectively.

With `O=C(NC1CCN(c2ccnc3ccccc23)C1)c1cccc(C(F)(F)F)c1` (stereo not given), the percent growth is 106 ± 30% in assay [1] and 81.5 ± 25% in assay [2].

`CCN(CC)S(=O)(=O)c1ccc(Cl)c(C(=O)Nc2ccc3nc(C)sc3c2)c1`: the figures for the percent growth in assay [1] and in assay [2] were 83.9 ± 6.7% and 138 ± 70%, respectively.

As for `Cc1ccc2[nH]c(C3CCCNC3)c(-c3ccncc3)c2c1` (stereo not given), the percent growth in assay [1] worked out at 108 ± 31%; in assay [2], 89.8 ± 7.2%.

With `N=C(N)c1ccc(-c2cc(-c3ccccc3)on2)cc1`, the percent growth in assay [1] is 85.2 ± 3%; in assay [2], 106 ± 55%.

On to `N#Cc1ccc(-c2cnc(N)c(-c3ccc(C(N)=O)cc3)n2)cc1`, for which the results for the percent growth in assay [1] and in assay [2] were 114 ± 46% and 73.1 ± 4.3%, respectively.

`COc1cccc(-n2nnnc2S(=O)(=O)Cc2ccccc2)c1`: the percent growth in assay [1] came to 33.8 ± 19%; in assay [2] it was 64.7 ± 47%.

Turning to `CC(=O)Nc1ccc(-c2noc(CC3CCCN(Cc4cccc(F)c4C)C3)n2)cc1` (stereo not given), the percent growth was 109 ± 44% in assay [1] and 108 ± 44% in assay [2].

In the case of `CCN(CC)C(=O)N1CCN(C)CC1`, the percent growth is 92.6 ± 6.9% in assay [1] and 91.1 ± 17% in assay [2].

Take `Cc1ccc2nc(C)c(-c3ccn(Cc4ccccc4)n3)n2c1`: the percent growth was found to be 90 ± 35% in assay [1] and 62.9 ± 23% in assay [2].

As to `O=C1COCc2ccc(Br)cc2N1Cc1ccc(C(F)(F)F)cc1`, the percent growth in assay [1] stood at 84.3 ± 26%; in assay [2], 75.4 ± 7.3%.
